Test results taken from PubChem BioAssay (EPA / NIEHS).
Where “and” joins values, the source holds several entries; their conditions need not be identical. Equal values may be shown once. Records with an inconclusive call do not appear. Some compounds were tested as several samples or in several runs, with calls that do not always agree. Calls of active or inactive are those of the source. Rule for the calls, unless noted: active = hit-call score of the fitted dose curve at least 0.9, where 1 is the maximum; inactive = score below 0.9.

Experiments:
[1] = target: human RAR-related Orphan Receptor gamma (RORg), RORC (gene 6097) (UniProt P51449); assay: ATG_RORg_TRANS: Attagene TRANS-FACTORIAL HepG2 Assay for human RAR-related Orphan Receptor gamma (RORg) (AID 2283011; active = hit-call score of the fitted dose curve at least 0.9, where 1 is the maximum)
Sequence of human RAR-related Orphan Receptor gamma (RORg), RORC (gene 6097) (P51449 whole entry, looked up, the tested form may be a part): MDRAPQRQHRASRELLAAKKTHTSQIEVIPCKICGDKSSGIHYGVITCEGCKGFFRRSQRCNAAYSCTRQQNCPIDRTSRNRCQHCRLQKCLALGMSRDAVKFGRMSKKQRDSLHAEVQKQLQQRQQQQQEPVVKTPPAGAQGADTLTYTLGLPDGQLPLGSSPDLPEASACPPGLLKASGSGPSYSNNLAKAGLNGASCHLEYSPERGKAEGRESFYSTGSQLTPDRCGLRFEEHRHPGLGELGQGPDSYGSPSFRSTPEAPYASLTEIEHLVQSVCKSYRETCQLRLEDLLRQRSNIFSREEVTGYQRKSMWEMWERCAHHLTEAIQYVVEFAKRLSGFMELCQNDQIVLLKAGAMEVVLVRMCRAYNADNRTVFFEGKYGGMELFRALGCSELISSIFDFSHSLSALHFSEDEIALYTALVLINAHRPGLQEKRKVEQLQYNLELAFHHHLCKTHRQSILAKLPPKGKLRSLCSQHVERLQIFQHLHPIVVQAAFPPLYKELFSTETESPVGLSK
Method in brief: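 Reporter transcripts from a transfected RORg-GAL4 chimera in HepG2 cells were quantified 24 h after dosing by RT-PCR, 6-FAM labelling, HpaI digestion and capillary electrophoresis; increases over DMSO baseline were fitted.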

[2] = target: Retinoic acid receptor RXR-alpha (Homo sapiens) (UniProt P19793); assay: ATG_RXRa_TRANS: Attagene TRANS-FACTORIAL HepG2 Assay for human Retinoid X Receptor alpha (RXRa) (AID 2283012; active = hit-call score of the fitted dose curve at least 0.9, where 1 is the maximum)
Sequence of Retinoic acid receptor RXR-alpha (Homo sapiens) (P19793 whole entry, looked up, the tested form may be a part): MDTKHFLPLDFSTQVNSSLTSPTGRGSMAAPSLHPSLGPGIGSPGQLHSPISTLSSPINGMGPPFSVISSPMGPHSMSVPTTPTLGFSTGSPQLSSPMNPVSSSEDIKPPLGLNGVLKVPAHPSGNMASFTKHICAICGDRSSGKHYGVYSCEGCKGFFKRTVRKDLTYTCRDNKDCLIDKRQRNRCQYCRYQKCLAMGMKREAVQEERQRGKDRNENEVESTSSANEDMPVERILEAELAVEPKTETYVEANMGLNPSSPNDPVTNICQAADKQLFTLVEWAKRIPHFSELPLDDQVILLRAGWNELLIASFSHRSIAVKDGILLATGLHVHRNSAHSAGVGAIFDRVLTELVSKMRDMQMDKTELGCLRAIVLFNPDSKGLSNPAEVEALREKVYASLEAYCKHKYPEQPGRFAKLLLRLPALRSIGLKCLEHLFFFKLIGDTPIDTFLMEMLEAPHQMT
Method in brief: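 HepG2 cells transiently transfected with GAL4-UAS reporter units and chimeric RXRa-Gal4 protein, treated 24 h. Reporter mRNA measured by RT-PCR, fluorescent labelling, HpaI digestion and capillary electrophoresis. Induction fitted against DMSO.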

[3] = target: human Thyroid Receptor alpha (THRa1), THRA (gene 7067) (UniProt P10827); assay: ATG_THRa1_TRANS: Attagene TRANS-FACTORIAL HepG2 Assay for human Thyroid Receptor alpha (THRa1) (AID 2283014; active = hit-call score of the fitted dose curve at least 0.9, where 1 is the maximum)
Sequence of human Thyroid Receptor alpha (THRa1), THRA (gene 7067) (P10827 whole entry, looked up, the tested form may be a part): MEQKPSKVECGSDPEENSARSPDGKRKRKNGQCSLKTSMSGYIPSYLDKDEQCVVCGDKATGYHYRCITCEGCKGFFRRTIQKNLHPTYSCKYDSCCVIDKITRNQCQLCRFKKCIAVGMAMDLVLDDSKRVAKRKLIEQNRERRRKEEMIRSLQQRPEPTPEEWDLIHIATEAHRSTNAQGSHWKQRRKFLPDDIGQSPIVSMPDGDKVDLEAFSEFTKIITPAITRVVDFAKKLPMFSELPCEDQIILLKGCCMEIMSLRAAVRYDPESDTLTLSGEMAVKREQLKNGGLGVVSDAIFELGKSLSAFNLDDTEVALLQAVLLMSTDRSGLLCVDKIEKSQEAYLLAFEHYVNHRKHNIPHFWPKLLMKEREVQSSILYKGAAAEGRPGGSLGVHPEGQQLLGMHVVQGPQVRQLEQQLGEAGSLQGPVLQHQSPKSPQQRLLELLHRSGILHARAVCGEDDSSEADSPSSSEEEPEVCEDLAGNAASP
Method in brief: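 Transcripts from GAL4-UAS-driven reporters, measured after 24 h compound exposure by RT-PCR plus capillary electrophoresis of 6-FAM-labeled fragments, were fitted for gain of signal relative to DMSO. Cells: transiently transfected HepG2 expressing NR-Gal4 chimeras.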

[4] = read-out: E-selectin (Homo sapiens) (UniProt P16581); assay: BSK_3C_Eselectin: BioMAP Diversity Plus: 3C Assay for Eselectin Biomarker Activity (AID 2283015); details: primary human endothelial cells (HUVEC); actives raise or lower the signal
Method in brief: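 E-selectin ELISA readout, fitted bidirectionally relative to DMSO, taken 24 h post-dosing in HUVEC cultures of the 3C system. Overt cytotoxicity tracked with sulforhodamine B staining of parallel wells.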

[5] = read-out: Monocyte Chemoattractant Protein-1 (MCP1), CCL2 (gene 6347); assay: BSK_3C_MCP1: BioMAP Diversity Plus: 3C Assay for Monocyte Chemoattractant Protein-1 (MCP1) Biomarker Activity (AID 2283017); details: primary human endothelial cells (HUVEC); actives raise or lower the signal
Method in brief: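 MCP-1 was measured by ELISA 24 h after dosing in primary HUVEC 3C cultures and fitted in both directions relative to DMSO; cytotoxicity was checked by SRB total-protein staining in parallel wells.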

[6] = read-out: Monocyte Chemoattractant Protein-1 (MCP1), CCL2 (gene 6347); assay: BSK_4H_MCP1: BioMAP Diversity Plus: 4H Assay for Monocyte Chemoattractant Protein-1 (MCP1) Biomarker Activity (AID 2283018); details: primary human endothelial cells (HUVEC); actives raise or lower the signal
Method in brief: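 Human umbilical vein endothelial cells (4H system) exposed to chemicals for 24 h in 96-well format. MCP-1 measured by ELISA; bidirectional fitting against DMSO, with SRB total-protein staining in parallel cultures for cytotoxicity.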

[7] = read-out: Human Leukocyte Antigen - DR isotype (HLADR), HLA-DRA (gene 3122); assay: BSK_3C_HLADR: BioMAP Diversity Plus: 3C Assay for Human Leukocyte Antigen - DR isotype (HLADR) Biomarker Activity (AID 2283019); details: primary human endothelial cells (HUVEC); actives raise or lower the signal
Method in brief: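 Bidirectional fitting against DMSO was applied to the HLA-DR ELISA signal from human umbilical vein endothelial cells, 24 h post-dose. Cytotoxicity came from parallel SRB total-protein staining; 3C proliferation was counted by SRB at 48 h.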

[8] = read-out: Interleukin-8 (IL8), CXCL8 (gene 3576); assay: BSK_3C_IL8: BioMAP Diversity Plus: 3C Assay for Interleukin-8 (IL8) Biomarker Activity (AID 2283020); details: primary human endothelial cells (HUVEC); actives raise or lower the signal
Method in brief: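 Primary human umbilical vein endothelial cells were dosed for 24 h. IL-8 was quantified by ELISA and fitted bidirectionally against DMSO. Cytotoxicity was assessed in parallel cultures by SRB staining at 560 nm.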

[9] = read-out: Monokine induced gamma interferon (MIG), CXCL9 (gene 4283); assay: BSK_3C_MIG: BioMAP Diversity Plus: 3C Assay for Monokine induced gamma interferon (MIG) Biomarker Activity (AID 2283021); details: primary human endothelial cells (HUVEC); actives raise or lower the signal;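 for AC50: MIG protein level measured by immunoassay in the treated endothelial cultures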
Method in brief: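 HUVEC primary endothelial cultures dosed with chemical; MIG quantified by ELISA at 24 h. Data fitted bidirectionally against DMSO control, with parallel SRB total-protein staining for cytotoxicity.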

[10] = target: human Vitamin D Receptor (VDR), VDR (gene 7421) (UniProt P11473); assay: ATG_VDR_TRANS: Attagene TRANS-FACTORIAL HepG2 Assay for human Vitamin D Receptor (VDR) (AID 2283022; active = hit-call score of the fitted dose curve at least 0.9, where 1 is the maximum)
Sequence of human Vitamin D Receptor (VDR), VDR (gene 7421) (P11473 whole entry, looked up, the tested form may be a part): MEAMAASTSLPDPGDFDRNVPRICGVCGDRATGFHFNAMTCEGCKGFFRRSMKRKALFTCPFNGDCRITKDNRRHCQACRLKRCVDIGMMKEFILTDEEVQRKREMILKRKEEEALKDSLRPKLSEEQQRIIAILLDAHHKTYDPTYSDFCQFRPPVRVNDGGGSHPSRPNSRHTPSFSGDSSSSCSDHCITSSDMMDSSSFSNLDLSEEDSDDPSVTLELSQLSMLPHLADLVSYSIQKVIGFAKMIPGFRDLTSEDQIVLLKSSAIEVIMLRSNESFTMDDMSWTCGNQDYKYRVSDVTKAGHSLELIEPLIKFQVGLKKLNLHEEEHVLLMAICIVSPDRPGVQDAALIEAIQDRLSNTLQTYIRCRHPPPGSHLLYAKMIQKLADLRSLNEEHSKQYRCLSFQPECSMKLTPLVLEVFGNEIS
Method in brief: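 Transactivation by an exogenous VDR-Gal4 chimera in transiently transfected HepG2 cells was measured as reporter transcript level 24 hours after chemical treatment. RT-PCR products were analysed by capillary electrophoresis and fitted in the positive direction relative to DMSO.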

[11] = BSK_3C_SRB: Viability Assessment in the BioMAP Diversity Plus: 3C Assay (AID 2283023); details: primary human endothelial cells (HUVEC);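 note: fitted both ways against DMSO so a hit may be signal rise or drop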
Method in brief: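 Cytotoxicity readout in parallel HUVEC 3C cultures: after 24 h compound exposure, cells fixed with 10% TCA, stained with 0.1% SRB and read at 560 nm. Gain or loss relative to DMSO fitted.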

[12] = read-out: Matrix Metallopeptidase 1 (MMP1), MMP1 (gene 4312); assay: BSK_BE3C_MMP1: BioMAP Diversity Plus: BE3C Assay for Matrix Metallopeptidase 1 (MMP1) Biomarker Activity (AID 2283024); details: primary human bronchial epithelial cells; actives raise or lower the signal
Method in brief: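 Human primary bronchial epithelial cells (BE3C system) dosed for 24 h; MMP-1 quantified by ELISA. Bidirectional fit against DMSO; cytotoxicity tracked in parallel cultures by SRB total-protein staining.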

[13] = BSK_3C_Vis: BioMAP Diversity Plus: 3C Assay for Morphology Visualization (AID 2283025); details: primary human endothelial cells (HUVEC);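 note: fitted both ways so gain or loss versus DMSO counts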;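 for AC50: light microscopy image of cell morphology used as background control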
Method in brief: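 Human umbilical vein endothelial cell morphology was inspected by light microscopy 24 h after chemical dosing; scored bidirectionally relative to DMSO.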

[14] = read-out: Pselectin, SELP (gene 6403); assay: BSK_4H_Pselectin: BioMAP Diversity Plus: 4H Assay for Pselectin Biomarker Activity (AID 2283026); details: primary human endothelial cells (HUVEC); actives raise or lower the signal
Method in brief: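 Primary human umbilical vein endothelial cells were treated 24 h, and cell-surface P-selectin was then quantified by ELISA. Bidirectional fit versus DMSO; cytotoxicity checked in parallel cultures by SRB total-protein staining.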

[15] = BSK_4H_SRB: Viability Assessment in the BioMAP Diversity Plus: 4H Assay (AID 2283027); details: primary human endothelial cells (HUVEC);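 note: cells exposed to compound for 24 h before staining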;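 for AC50: curves fitted both ways versus DMSO so AC50 may be loss or gain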
Method in brief: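 Human umbilical vein endothelial cells, 24 h after chemical dosing; total protein measured by 0.1% sulforhodamine B staining after 10% TCA fixation, read at 560 nm. Bidirectional fitting against DMSO.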

[16] = BSK_BE3C_SRB: Viability Assessment in the BioMAP Diversity Plus: BE3C Assay (AID 2283028); details: primary human bronchial epithelial cells
Method in brief: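 Cytotoxicity read-out: SRB (0.1%) staining of TCA-fixed (10%) human lung bronchial epithelial cells, absorbance 560 nm, 24 h post-dosing. Curves fitted both directions relative to DMSO.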

[17] = read-out: Thrombomodulin, THBD (gene 7056); assay: BSK_3C_Thrombomodulin: BioMAP Diversity Plus: 3C Assay for Thrombomodulin Biomarker Activity (AID 2283029); details: primary human endothelial cells (HUVEC); actives raise or lower the signal
Method in brief: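 Human umbilical vein endothelial cells were exposed to chemicals for 24 h; cell-surface thrombomodulin quantified by ELISA, with bidirectional fitting against DMSO baseline.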

[18] = target: human RAR-related Orphan Receptor beta (RORb), RORB (gene 6096) (UniProt Q92753); assay: ATG_RORb_TRANS: Attagene TRANS-FACTORIAL HepG2 Assay for human RAR-related Orphan Receptor beta (RORb) (AID 2283010; active = hit-call score of the fitted dose curve at least 0.9, where 1 is the maximum)
Sequence of human RAR-related Orphan Receptor beta (RORb), RORB (gene 6096) (Q92753 whole entry, looked up, the tested form may be a part): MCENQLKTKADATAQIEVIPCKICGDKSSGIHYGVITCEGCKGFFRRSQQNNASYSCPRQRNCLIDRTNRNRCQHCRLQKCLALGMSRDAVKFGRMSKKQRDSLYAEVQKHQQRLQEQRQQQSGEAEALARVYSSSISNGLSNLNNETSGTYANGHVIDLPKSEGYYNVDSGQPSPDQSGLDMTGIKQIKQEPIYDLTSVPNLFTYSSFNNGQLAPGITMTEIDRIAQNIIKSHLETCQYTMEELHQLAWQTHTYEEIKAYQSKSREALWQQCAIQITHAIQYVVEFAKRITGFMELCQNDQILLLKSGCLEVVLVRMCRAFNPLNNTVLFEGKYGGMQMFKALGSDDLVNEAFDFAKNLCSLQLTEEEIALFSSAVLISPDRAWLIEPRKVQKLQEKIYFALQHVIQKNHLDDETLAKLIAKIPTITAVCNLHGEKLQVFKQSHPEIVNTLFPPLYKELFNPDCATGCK
Method in brief: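 HepG2 cells transiently transfected with GAL4-UAS reporter units expressing chimeric NR-Gal4 protein; reporter mRNA measured 24 h after dosing by RT-PCR, 6-FAM labelling and capillary electrophoresis. Gain-of-signal fitted relative to DMSO baseline.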

[19] = target: human Retinoid X Receptor beta (RXRb), RXRB (gene 6257) (UniProt P28702); assay: ATG_RXRb_TRANS: Attagene TRANS-FACTORIAL HepG2 Assay for human Retinoid X Receptor beta (RXRb) (AID 2283013; active = hit-call score of the fitted dose curve at least 0.9, where 1 is the maximum)
Sequence of human Retinoid X Receptor beta (RXRb), RXRB (gene 6257) (P28702 whole entry, looked up, the tested form may be a part): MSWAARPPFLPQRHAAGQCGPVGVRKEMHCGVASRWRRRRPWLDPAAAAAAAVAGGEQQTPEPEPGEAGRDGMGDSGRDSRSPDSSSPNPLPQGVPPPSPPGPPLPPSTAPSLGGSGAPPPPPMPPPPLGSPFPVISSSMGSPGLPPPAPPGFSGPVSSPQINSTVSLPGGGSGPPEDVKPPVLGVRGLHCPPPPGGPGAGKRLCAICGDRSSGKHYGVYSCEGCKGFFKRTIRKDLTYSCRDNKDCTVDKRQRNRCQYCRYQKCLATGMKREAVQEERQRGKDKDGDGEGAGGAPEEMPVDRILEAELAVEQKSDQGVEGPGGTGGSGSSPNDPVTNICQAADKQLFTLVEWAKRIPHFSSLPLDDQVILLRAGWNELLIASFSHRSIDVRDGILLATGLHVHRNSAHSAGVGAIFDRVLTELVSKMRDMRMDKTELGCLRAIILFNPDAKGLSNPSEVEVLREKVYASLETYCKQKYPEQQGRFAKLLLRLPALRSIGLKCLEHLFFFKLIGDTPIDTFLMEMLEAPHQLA
Method in brief: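 HepG2 cells were transiently transfected with multiplexed GAL4-UAS reporters and a chimeric RXRb-Gal4 construct, then exposed for 24 h. Reporter mRNA was quantified by RT-PCR, FAM labeling, HpaI digestion and capillary electrophoresis; gain of signal was scored against DMSO.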

[20] = read-out: Interleukin-1 alpha (IL1a), IL1A (gene 3552); assay: BSK_BE3C_IL1a: BioMAP Diversity Plus: BE3C Assay for Interleukin-1 alpha (IL1a) Biomarker Activity (AID 2283016); details: primary human bronchial epithelial cells; actives raise or lower the signal
Method in brief: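 Human primary bronchial epithelial cells, 24 h chemical exposure; IL-1a quantified by ELISA, fitted bidirectionally against DMSO. Cytotoxicity assessed in parallel by SRB total-protein staining at the time of measurement.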

Measured: AC50

Sequence of E-selectin (Homo sapiens) (P16581 whole entry, looked up): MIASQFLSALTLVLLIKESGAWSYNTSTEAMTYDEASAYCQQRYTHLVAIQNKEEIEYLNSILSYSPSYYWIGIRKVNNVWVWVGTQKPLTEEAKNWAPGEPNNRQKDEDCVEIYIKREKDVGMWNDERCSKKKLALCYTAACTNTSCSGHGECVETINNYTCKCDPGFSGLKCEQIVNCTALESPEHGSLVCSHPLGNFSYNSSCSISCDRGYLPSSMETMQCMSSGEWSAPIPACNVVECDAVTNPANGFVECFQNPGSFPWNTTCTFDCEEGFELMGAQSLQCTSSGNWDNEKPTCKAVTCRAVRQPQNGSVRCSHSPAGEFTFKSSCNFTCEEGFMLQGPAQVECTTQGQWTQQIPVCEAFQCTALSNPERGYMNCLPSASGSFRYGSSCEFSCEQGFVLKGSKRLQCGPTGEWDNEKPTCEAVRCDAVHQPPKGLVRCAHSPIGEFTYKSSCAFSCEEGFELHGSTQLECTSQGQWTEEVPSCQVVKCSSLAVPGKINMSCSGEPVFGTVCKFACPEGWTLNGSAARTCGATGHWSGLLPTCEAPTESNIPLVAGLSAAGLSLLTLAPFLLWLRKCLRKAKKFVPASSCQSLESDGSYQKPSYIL

CCc1ccc(C(c2ccc(CC)cc2)C(Cl)Cl)cc1
active: [5] 12.9 µM | [6] 10.7 µM | [7] 11.8 µM | [8] 11.6 µM | [11] 12.5 µM | [12] 7.64 µM | [13] 13 µM | [15] 15 µM
not listed: [18] | [19] | [20]
inactive: all other assays above

C=CC(=O)OCC(F)(F)C(F)(F)C(F)(F)C(F)(F)C(F)(F)C(F)(F)C(F)(F)F
not listed: [1] | [2] | [3] | [10] | [13] | [19] | [20]
inactive: all other assays above

Cc1ccc(S(=O)(=O)OCC(F)(F)C(F)(F)C(F)(F)C(F)(F)C(F)(F)C(F)F)cc1
inactive: [18] | [2] | [4] | [6] | [7] | [8] | [9] | [12] | [14] | [15] | [17]
active: [4] 33.4 µM | [11] 45.5 µM and 38.1 µM | [12] 18.2 µM

C=CC(=O)OCC(F)(F)C(F)(F)C(F)(F)C(F)(F)COC(=O)C=C
inactive: [1] | [2] | [3] | [16] | [17]
active: [4] 35.8 µM and 38.1 µM | [5] 33.8 µM and 22.1 µM | [6] 49.4 µM and 49 µM | [7] 17.2 µM and 18.1 µM | [8] 23.6 µM and 44.4 µM | [9] 23.5 µM and 26.4 µM | [11] 34.8 µM and 24.8 µM | [12] 20.4 µM and 20.5 µM | [14] 20.6 µM and 28.9 µM | [15] 47.1 µM and 44.8 µM

CC(C)c1ccccc1N
inactive: [18] | [19]

CNC(=S)NC
inactive: [18] | [19] | [3]

Nc1ccc([N+](=O)[O-])cc1O
not listed: [1] | [19]
inactive: all other assays above

CCCCCCS
active: [19] 100 µM
inactive: [1] | [2] | [10]

O=C(O)C(F)(F)C(F)(F)C(F)F
not listed: [5] | [10] | [13] | [16] | [18]
inactive: all other assays above
